PubChem BioAssay (EPA / NIEHS)
“And” between values parts separate entries of the source, which are not always exact repeats. Identical values can stand only once. The source holds several records for some structures; these can differ, active in one and inactive in another. The source made the active and inactive calls. How the source made its calls: active means hit-call score of the fitted dose curve at least 0.9, where 1 is the maximum; inactive means score below 0.9.

Experiments:
[1] = ATG_CRE_CIS: Attagene CIS-FACTORIAL HepG2 Assay for human cAMP Responsive Element (CRE) binding protein 3 (AID 2282926); conditions: HepG2 CRE cis-reporter, Attagene multiplexed mRNA; actives raise or lower the signal
Procedure, shortened: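 Assay format: transient reporter transfection of HepG2, 24 h treatment, total RNA isolation with DNase I step. Reporter abundance read by fluorescence after PCR and capillary separation; DMSO-normalised gain or loss fitting.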

[2] = biological target: CCAAT/enhancer-binding protein beta (Homo sapiens) (UniProt P17676); assay: ATG_C_EBP_CIS: Attagene CIS-FACTORIAL HepG2 Assay for human CCAAT/Enhancer Binding Protein (C/EBP) beta (AID 2282927); conditions: HepG2 Attagene cis-factorial transcription factor reporter; actives raise or lower the signal
Chain of CCAAT/enhancer-binding protein beta (Homo sapiens) (P17676 whole entry, looked up): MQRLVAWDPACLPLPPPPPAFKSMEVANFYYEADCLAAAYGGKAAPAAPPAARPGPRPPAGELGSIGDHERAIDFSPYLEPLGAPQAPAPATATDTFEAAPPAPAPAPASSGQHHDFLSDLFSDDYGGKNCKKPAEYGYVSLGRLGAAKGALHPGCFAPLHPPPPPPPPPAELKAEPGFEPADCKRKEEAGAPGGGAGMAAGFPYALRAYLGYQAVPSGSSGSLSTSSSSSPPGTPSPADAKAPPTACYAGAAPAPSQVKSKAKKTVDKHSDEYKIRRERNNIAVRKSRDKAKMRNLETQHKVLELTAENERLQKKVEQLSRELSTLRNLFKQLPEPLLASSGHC
Procedure, shortened: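 Following a 24 h incubation with test chemical, transfected HepG2 cells yielded RNA whose reporter transcripts were quantified by RT-PCR and fluorescent capillary electrophoresis, with DMSO serving as baseline for bidirectional fitting.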

[3] = ATG_CMV_CIS: Attagene CIS-FACTORIAL HepG2 Assay for human CMV (Internal Marker) (AID 2282928); conditions: HepG2 CMV promoter reporter, transcription factor profiling; actives raise or lower the signal;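 further: endpoint acts as a background internal control marker rather than a target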
Procedure, shortened: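 Fluorescence intensity of RT-PCR-derived reporter fragments, resolved by capillary electrophoresis, gives the signal. HepG2 liver cells bearing transfected cis-element reporters were treated 24 h; activity in either direction was fit relative to DMSO-treated controls.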

[4] = ATG_DR4_LXR_CIS: Attagene CIS-FACTORIAL HepG2 Assay for human Liver X Receptor (LXR), DR4 submotif (AID 2282929); conditions: HepG2 Attagene DR4 cis-reporter, mRNA transcription; actives raise or lower the signal
Procedure, shortened: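 HepG2, transient MRTU transfection, cis-element (DR4) promoter; 24 h compound exposure; total RNA → oligo(dT) RT → PCR → 6-FAM primer extension → HpaI cut → CE. Gain/loss vs DMSO, bidirectional fit.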

[5] = biological target: Aryl hydrocarbon receptor (Homo sapiens) (UniProt P35869); assay: ATG_Ahr_CIS: Attagene CIS-FACTORIAL HepG2 Assay for human Aryl Hydrocarbon Receptor (Ahr) (AID 2282930); conditions: HepG2 AhR cis-factorial reporter transcription; actives raise or lower the signal
Chain of Aryl hydrocarbon receptor (Homo sapiens) (P35869 whole entry, looked up): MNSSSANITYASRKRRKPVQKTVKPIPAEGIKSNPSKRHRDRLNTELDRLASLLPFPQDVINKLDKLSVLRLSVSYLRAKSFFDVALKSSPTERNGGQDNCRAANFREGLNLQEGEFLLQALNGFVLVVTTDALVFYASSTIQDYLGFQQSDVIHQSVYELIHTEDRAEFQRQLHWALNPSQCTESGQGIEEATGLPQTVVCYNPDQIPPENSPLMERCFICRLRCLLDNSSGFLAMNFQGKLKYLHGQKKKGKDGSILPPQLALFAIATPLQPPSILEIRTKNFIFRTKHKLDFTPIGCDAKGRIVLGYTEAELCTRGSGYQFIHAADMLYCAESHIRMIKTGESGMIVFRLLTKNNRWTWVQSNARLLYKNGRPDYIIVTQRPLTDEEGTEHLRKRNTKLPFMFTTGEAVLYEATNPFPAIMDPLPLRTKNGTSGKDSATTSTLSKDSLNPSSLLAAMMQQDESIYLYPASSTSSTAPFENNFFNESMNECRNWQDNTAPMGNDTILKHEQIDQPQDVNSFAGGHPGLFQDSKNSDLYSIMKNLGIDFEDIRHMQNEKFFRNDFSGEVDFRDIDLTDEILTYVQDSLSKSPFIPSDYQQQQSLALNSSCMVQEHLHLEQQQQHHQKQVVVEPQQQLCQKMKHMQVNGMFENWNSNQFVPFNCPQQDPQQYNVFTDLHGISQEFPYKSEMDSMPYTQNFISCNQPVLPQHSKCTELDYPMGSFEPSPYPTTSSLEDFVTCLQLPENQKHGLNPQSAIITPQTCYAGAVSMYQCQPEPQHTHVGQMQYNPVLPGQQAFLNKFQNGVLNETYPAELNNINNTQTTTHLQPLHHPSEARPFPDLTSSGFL
Procedure, shortened: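 Values derive from bidirectional fitting against DMSO negative control. Underlying signal: cis-element reporter mRNA in transiently transfected HepG2, harvested 24 h post-dose and measured by RT-PCR plus capillary electrophoresis.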

[6] = ATG_AP_1_CIS: Attagene CIS-FACTORIAL HepG2 Assay for human Activator Protein 1 (AP-1) (AID 2282931); conditions: HepG2 Attagene cis-factorial AP-1 reporter mRNA; actives raise or lower the signal
Procedure, shortened: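 Transient MRTU transfection of HepG2 → 24 h chemical treatment → RNA isolation, RT-PCR, 6-FAM labelling, HpaI digest → capillary electrophoresis. Fit: bidirectional, DMSO negative control.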

[7] = ATG_AP_2_CIS: Attagene CIS-FACTORIAL HepG2 Assay for human Activator Protein 2 (AP-2) (AID 2282932); conditions: HepG2 AP-2 cis-reporter, Attagene transcription factor profiling; actives raise or lower the signal
Procedure, shortened: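 Cells (HepG2) transfected with promoter-driven reporter constructs, treated 24 h. Total RNA reverse-transcribed, reporter cDNA PCR-amplified, FAM-labelled by primer extension, digested, resolved by capillary electrophoresis. Activity fitted both directions versus DMSO.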

[8] = ATG_BRE_CIS: Attagene CIS-FACTORIAL HepG2 Assay for human Bone Morphogenetic Protein (BMP) Response Element (BRE) (AID 2282933); conditions: HepG2 BMP response element reporter, Attagene transcription factor profiling; actives raise or lower the signal
Procedure, shortened: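 After a 24 h chemical treatment, transiently transfected HepG2 cells were lysed for RNA; reporter transcripts were quantified by fluorescent RT-PCR and capillary electrophoresis, normalised to DMSO.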

[9] = biological target: Retinoic acid receptor alpha (Homo sapiens) (UniProt P10276); assay: ATG_DR5_RAR_CIS: Attagene CIS-FACTORIAL HepG2 Assay for human Retinoic Acid Receptor Alpha (RARE), DR5 submotif (AID 2282934); conditions: HepG2 Attagene cis-factorial RARE DR5 reporter, mRNA; actives raise or lower the signal
Chain of Retinoic acid receptor alpha (Homo sapiens) (P10276 whole entry, looked up): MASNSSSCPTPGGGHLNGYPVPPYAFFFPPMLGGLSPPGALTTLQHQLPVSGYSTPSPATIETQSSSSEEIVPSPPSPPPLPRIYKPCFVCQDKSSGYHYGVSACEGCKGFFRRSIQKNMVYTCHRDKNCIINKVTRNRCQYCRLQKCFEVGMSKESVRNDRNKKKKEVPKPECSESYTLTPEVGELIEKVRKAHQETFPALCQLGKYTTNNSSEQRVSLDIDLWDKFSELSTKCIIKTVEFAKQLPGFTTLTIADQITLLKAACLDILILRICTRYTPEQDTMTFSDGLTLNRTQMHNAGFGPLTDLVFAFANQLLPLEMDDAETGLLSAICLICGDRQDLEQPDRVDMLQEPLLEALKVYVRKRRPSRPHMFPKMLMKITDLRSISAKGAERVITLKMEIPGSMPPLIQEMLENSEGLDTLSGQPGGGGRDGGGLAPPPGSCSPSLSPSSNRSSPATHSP
Procedure, shortened: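 Endpoint fitted in both directions relative to DMSO as negative control. It reflects DR5 cis-element reporter mRNA induction in transiently transfected HepG2 cells, measured 24 h after dosing through RT-PCR and fluorescent capillary electrophoresis.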

[10] = biological target: Transcription factor E2F1 (Homo sapiens) (UniProt Q01094); assay: ATG_E2F_CIS: Attagene CIS-FACTORIAL HepG2 Assay for human E2F Transcription Factor 1 (AID 2282935); conditions: HepG2 Attagene cis-reporter, E2F reporter RNA transcripts; actives raise or lower the signal
Chain of Transcription factor E2F1 (Homo sapiens) (Q01094 whole entry, looked up): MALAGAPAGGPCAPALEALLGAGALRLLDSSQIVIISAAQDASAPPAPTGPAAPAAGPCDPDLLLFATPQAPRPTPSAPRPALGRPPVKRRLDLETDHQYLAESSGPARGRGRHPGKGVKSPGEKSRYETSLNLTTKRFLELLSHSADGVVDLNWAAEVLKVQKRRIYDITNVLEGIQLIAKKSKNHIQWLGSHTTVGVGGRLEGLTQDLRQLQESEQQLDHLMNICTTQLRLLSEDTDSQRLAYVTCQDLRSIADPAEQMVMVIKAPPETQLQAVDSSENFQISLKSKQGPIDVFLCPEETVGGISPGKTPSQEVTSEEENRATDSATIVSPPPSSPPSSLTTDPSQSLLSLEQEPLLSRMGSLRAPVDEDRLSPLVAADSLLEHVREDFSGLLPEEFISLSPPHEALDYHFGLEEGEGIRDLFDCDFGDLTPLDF
Procedure, shortened: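 First, HepG2 cells were transfected with reporter transcription units. Next, they were dosed for 24 h. Then RNA was isolated, converted to cDNA, PCR-amplified, FAM-labeled, HpaI-digested and analyzed by capillary electrophoresis.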

[11] = ATG_E_Box_CIS: Attagene CIS-FACTORIAL HepG2 Assay for human Enhancer Box (E-box) (AID 2282936); conditions: HepG2 E-box cis-reporter transcription, actives raise or lower the signal
Procedure, shortened: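 Endogenous transcription factor activity was sensed in human HepG2 liver cells through transfected cis-promoter reporter units. After 24 h of dosing, total RNA was reverse-transcribed and reporter cDNA resolved by capillary electrophoresis.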

[12] = ATG_M_61_CIS: Attagene CIS-FACTORIAL HepG2 Assay for M61 Transcription Factor (Internal Marker) (AID 2282937); conditions: HepG2 Attagene CIS-FACTORIAL M61 internal marker reporter; actives raise or lower the signal
Procedure, shortened: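 Human liver HepG2, transient MRTU transfection (cis promoter elements), 24 h compound. Total RNA → oligo(dT) RT → PCR → FAM label → HpaI → CE. Internal background marker; bidirectional fitting, DMSO = baseline.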

[13] = ATG_EGR_CIS: Attagene CIS-FACTORIAL HepG2 Assay for human Early Growth Response 1 (EGR1) (AID 2282938); conditions: HepG2 Attagene CIS-FACTORIAL EGR reporter mRNA; actives raise or lower the signal
Procedure, shortened: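 Transient transfection of human HepG2 with multiple cis-regulated reporter units, chemical exposure 24 h, total RNA isolated. Reverse transcription, PCR, fluorescent labelling and capillary electrophoresis quantify reporter transcripts; activity fitted bidirectionally against DMSO.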

[14] = ATG_M_19_CIS: Attagene CIS-FACTORIAL HepG2 Assay for M19 Transcription Factor (Internal Marker) (AID 2282939); conditions: HepG2 Attagene CIS-FACTORIAL M19 internal marker reporter; actives raise or lower the signal
Procedure, shortened: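 In this multiplexed cell assay, transiently transfected HepG2 reporter units report endogenous transcription-factor activity; after 24 hours of treatment, labelled reporter cDNA fragments are quantified by capillary electrophoresis and fitted bidirectionally against DMSO.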

[15] = ATG_Ets_CIS: Attagene CIS-FACTORIAL HepG2 Assay for human Erythroblast Transformation Specific (ETS) (AID 2282941); conditions: HepG2 ETS cis-reporter transcription, actives raise or lower the signal
Procedure, shortened: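 Multiplexed reporter transcript profiling: HepG2, 24 h treatment, total RNA to cDNA, PCR, 6-FAM labelling, HpaI cut, capillary electrophoresis. Gain- or loss-of-signal fitted against DMSO.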

[16] = biological target: Hepatocyte nuclear factor 3-beta (Homo sapiens) (UniProt Q9Y261); assay: ATG_FoxA2_CIS: Attagene CIS-FACTORIAL HepG2 Assay for human Forkhead box A2 (FOXA2) (AID 2282942); conditions: HepG2 cis-reporter transcription factor activity, 24 h; actives raise or lower the signal
Chain of Hepatocyte nuclear factor 3-beta (Homo sapiens) (Q9Y261 whole entry, looked up): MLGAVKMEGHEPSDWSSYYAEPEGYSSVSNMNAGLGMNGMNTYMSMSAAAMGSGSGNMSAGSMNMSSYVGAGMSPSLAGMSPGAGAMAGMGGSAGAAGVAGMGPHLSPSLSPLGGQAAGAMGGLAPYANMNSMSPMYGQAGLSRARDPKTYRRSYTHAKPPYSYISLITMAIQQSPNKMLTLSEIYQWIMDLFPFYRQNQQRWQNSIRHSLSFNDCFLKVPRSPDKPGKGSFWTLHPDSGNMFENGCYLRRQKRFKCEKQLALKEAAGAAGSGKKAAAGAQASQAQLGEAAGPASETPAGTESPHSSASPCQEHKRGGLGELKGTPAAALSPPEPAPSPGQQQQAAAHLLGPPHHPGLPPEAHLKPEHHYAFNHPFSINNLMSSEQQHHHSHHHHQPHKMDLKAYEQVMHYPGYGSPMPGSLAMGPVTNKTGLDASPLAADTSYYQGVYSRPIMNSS
Procedure, shortened: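 Transient MRTU transfection of HepG2 liver cells; 24 h treatment; total RNA → oligo(dT) RT → PCR → FAM primer extension → HpaI cut → CE. Bidirectional fit vs DMSO.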

[17] = ATG_FoxO_CIS: Attagene CIS-FACTORIAL HepG2 Assay for human Forkhead box O (FoxO) (AID 2282943); conditions: HepG2 Attagene cis-reporter, FoxO element, mRNA; actives raise or lower the signal
Procedure, shortened: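 Values reflect reporter mRNA induction or loss in HepG2 cells 24 h post-dosing, fitted bidirectionally with DMSO as negative control and baseline. Detection used RT-PCR and fluorescence capillary electrophoresis.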

[18] = ATG_GATA_CIS: Attagene CIS-FACTORIAL HepG2 Assay for human GATA Binding Protein (AID 2282944); conditions: HepG2 GATA cis-element reporter, Attagene multiplex mRNA; actives raise or lower the signal
Procedure, shortened: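 Measures endogenous transcription factor-driven reporter mRNA in HepG2 cells transiently carrying cis-regulated constructs. 24 h dosing; RNA via oligo(dT) reverse transcription, PCR, HpaI digestion, capillary electrophoresis; fitted relative to DMSO.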

[19] = ATG_GLI_CIS: Attagene CIS-FACTORIAL HepG2 Assay for human Zinc Finger Protein GLI1 (AID 2282945); conditions: HepG2, Attagene cis-factorial reporter mRNA, GLI element; actives raise or lower the signal
Procedure, shortened: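 HepG2 cells transiently transfected with cis-promoter multiplexed reporter units report endogenous transcription factor activity. After 24 h chemical exposure, reporter mRNA was quantified by RT-PCR, 6-FAM labelling, HpaI digestion and capillary electrophoresis, with bidirectional fitting against DMSO.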

Measured: AC50

c1ccc(N=Nc2ccccc2)cc1
active: [4] 100 µM | [5] 125 µM
inactive: all other assays above

CN(C)c1ccc(C(=O)c2ccc(N(C)C)cc2)cc1
active: [5] 65.5 µM
inactive: all other assays above

Cc1ccc(N=C=O)cc1N=C=O
inactive: all assays above

C[C@]12C=CC3=C4CCC(=O)C=C4CC[C@H]3[C@@H]1CC[C@@H]2O
inactive: [1] | [2] | [3] | [4] | [5] | [6] | [7] | [8] | [10] | [11] | [12] | [13] | [15] | [16] | [17] | [18] | [19]
active: [1] 68.8 µM | [2] 18 µM | [3] 28.3 µM | [4] 19.8 µM | [5] 19.8 µM and 35.7 µM | [7] 19.8 µM and 26.5 µM and 7.78 µM | [13] 25.3 µM | [15] 31.8 µM and 30 µM | [17] 30.2 µM

CC(O)CCO (stereo unspecified)
inactive: all assays above

CCCCOC(=O)c1ccccc1C(=O)OCc1ccccc1
inactive: all assays above
